The text below walks through data of PubChem BioAssay (EPA / NIEHS).

The nature of test [1]: UKN5_HCS_SBAD2_cell_viability: Viability Assessment in the University of Konstanz (UKN) Leist Lab Neurite Outgrowth Assay in human iPSC-derived immature Dorsal Root Ganglia Neurons (UKN5) (AID 2284056; active = hit-call score of the fitted dose curve at least 0.9, where 1 is the maximum; inactive = score below 0.9). A digest of the protocol: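 iPSC-derived immature peripheral neurons (SBAD2) seeded on Matrigel with CHIR99021, SU5402 and DAPT, dosed 1 h later for 24 h. Viability from Hoechst H-33342 and calcein-AM live staining, high-content imaging; bidirectional fit versus DMSO.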

Test [2] can be described thus: UKN5_HCS_SBAD2_neurite_outgrowth: University of Konstanz (UKN) Leist Lab Neurite Outgrowth Assay in human iPSC-derived immature Dorsal Root Ganglia Neurons (UKN5) (AID 2284070; active = hit-call score of the fitted dose curve at least 0.9, where 1 is the maximum; inactive = score below 0.9). Conditions: actives raise or lower the signal. The procedure, abridged: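 SBAD2 iPSC-derived immature peripheral neurons on Matrigel, 100.000 cells/cm2, medium with CHIR99021 (1.5 uM), SU5402 (5 uM), DAPT (5 uM); compound added 1 h post-seeding for 24 h. Calcein-AM neurite area by high-content imaging; Hoechst H-33342 viability; bidirectional fit vs DMSO.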

Test [3] is described as follows: CCTE_Mundy_HCI_hN2_NOG_NeuriteCount: CCTE's Neurite Outgrowth Assay in human hN2 cells for Neurite Count, Mundy Lab (AID 2284219). The procedure, abridged: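 In this morphology assay, hNP1-derived neurons received test chemical 2 h post-plating and were fixed two days later in warm paraformaldehyde/sucrose containing Hoechst 33342. Neurites, labelled by rabbit anti-βIII-tubulin (1:800) and Alexa Fluor-488 (1:500), were counted automatically.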

The nature of test [4]: CCTE_Mundy_HCI_hN2_NOG_NeuriteLength: CCTE's Neurite Outgrowth Assay in human hN2 cells for Neurite Length, Mundy Lab (AID 2284220). The procedure: CCTE_Mundy_HCI_hN2_NOG is a multiplexed, cell-based-readout assay that uses immature neurons derived from hNP1 neuroprogenitor cells with measurements taken at 50.33 hours after chemical dosing in a microplate: 96-well plate.CCTE_Mundy_HCI_hN2_NOG_NeuriteLength is one of four components of the CCTE_Mundy_HCI_hN2_NOG assay. It measures neurite outgrowth related to neurite length using High Content Imaging of fluorescently labelled markers.[…] Using a type of morphology reporter, loss -of-signal activity can be used to understand developmental effects.
Exposure starts 2 hours post-plating by adding 10 ul of the working solution to 90 ul of media in the wells for a 1/10 dilution. Forty-eight hours after chemical treatment cells are fixed by direct addition of 100 ul of warm (37C) Dulbecco's phosphate buffered saline (DPBS) fixative solution containing 8% paraformaldehyde, 8% sucrose, and 0.1% of 3 mg/ml Hoechst 33342 into each well. Primary antibodies are prepared by dilution in Immunocytochemical Staining Buffer (ISB), 10X Dulbecco's PBS, 0.1% Saponin, 5% Bovine Serum Albumin, 0.5% NaN3 (Sodium Azide) and betaIII-tubulin (rabbit anti-betaIII-tubulin, 1:800) followed by Alexa Fluor-488 secondary (1:500) to label neuronal cell bodies and neurites. A Cellomics ArrayScan VTi HCS Reader is used for automated image acquisition and analysis of neurite outgrowth.

Test [5] in a line: CCTE_Mundy_HCI_hN2_NOG_NeuronCount: CCTE's Neurite Outgrowth Assay in human hN2 cells for Neuron Count, Mundy Lab (AID 2284221). A digest of the protocol:
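Read-out is the number of betaIII-tubulin-positive neurons imaged by automated high-content analysis, with DMSO as negative control.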

Results filed as inconclusive are left out. Activity calls are given as the source filed them. Rule for the calls, unless noted: active = hit-call score of the fitted dose curve at least 0.9, where 1 is the maximum; inconclusive = response in the unintended direction; inactive = score below 0.9.

`O=S1(=O)OCC2C(CO1)C1(Cl)C(Cl)=C(Cl)C2(Cl)C1(Cl)Cl` (configuration not stated): the call in test [1] and in test [2] was inactive.
For the compound `O=P1(N(CCCl)CCCl)NCCCO1` (configuration not stated), the compound was classed as inactive in test [3] and in test [4].
As to `CCC1(c2ccccc2)C(=O)N=C(O)NC1=O` (configuration not stated), the outcome in test [3], in test [4] and in test [5] was inactive.
